Laboratory results as given in PubChem BioAssay (EPA / NIEHS).
Inconclusive results are not listed. The source made the active and inactive calls. Rule for the calls: active = hit-call score of the fitted dose curve at least 0.9, where 1 is the maximum; inconclusive = response in the unintended direction; inactive = score below 0.9.

Columns and labels:
[1] = molecular target: Cellular tumor antigen p53 (Homo sapiens) (UniProt P04637); assay: TOX21_p53_BLA_p2_ratio: Tox21 HCT-116 p53 Agonism Beta-lactamase Assay, Ratio, Phase 2 (AID 2283592)
Sequence of Cellular tumor antigen p53 (Homo sapiens) (P04637 whole entry, looked up): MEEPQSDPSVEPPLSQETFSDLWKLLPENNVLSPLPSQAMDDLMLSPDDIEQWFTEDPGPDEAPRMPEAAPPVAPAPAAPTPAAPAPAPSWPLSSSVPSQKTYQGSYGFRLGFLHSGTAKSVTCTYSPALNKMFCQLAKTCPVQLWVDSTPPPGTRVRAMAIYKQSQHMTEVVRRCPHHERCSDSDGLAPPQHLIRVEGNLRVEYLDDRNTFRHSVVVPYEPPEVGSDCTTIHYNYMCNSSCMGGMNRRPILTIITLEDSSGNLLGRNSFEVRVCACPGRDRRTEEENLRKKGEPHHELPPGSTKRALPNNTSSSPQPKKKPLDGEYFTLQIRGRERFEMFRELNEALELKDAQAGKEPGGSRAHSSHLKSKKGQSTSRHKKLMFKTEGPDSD
Procedure, shortened: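 Human colon HCT116 cells with an inducible p53 beta-lactamase reporter are exposed to test chemicals for 16 h at 37C. Reporter induction is read as the 460/530 nm emission ratio after CCF4-AM loading, normalized to DMSO.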

[2] = TOX21_p53_BLA_p4_viability: Viability Assessment in the Tox21 HCT-116 p53 Agonism Beta-lactamase Assay, Phase 4 (AID 2283597);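 note: hits lower the luminescence signal meaning cytotoxicity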
Procedure, shortened: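 Luminescent ATP readout (CellTiter-Glo, 30 min, room temperature) in the same wells as the p53 bla ratio. HCT116 cells were treated for 16 h at 37C with DMSO-dissolved compounds.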

[3] = molecular target: Cellular tumor antigen p53 (Homo sapiens) (UniProt P04637); assay: TOX21_p53_BLA_p5_ratio: Tox21 HCT-116 p53 Agonism Beta-lactamase Assay, Ratio, Phase 5 (AID 2283599)
Procedure, shortened: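 HCT-116 p53-bla cells (4000/well) plated 5 h, dosed with compound (217-fold DMSO dilution) for 16 h at 37 C; CCF4-AM substrate 2 h at room temperature. Activity is the 460/530 nm emission ratio (405 nm excitation), fitted in gain-of-signal direction versus DMSO.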

[4] = TOX21_p53_BLA_p5_viability: Viability Assessment in the Tox21 HCT-116 p53 Agonism Beta-lactamase Assay, Phase 5 (AID 2283600)
Procedure, shortened: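 Seeded cells (4000/well) settle 5 h before compound addition. Plates then incubate 16 h at 37C, receive FRET substrate for 2 h, and finally CellTiter-Glo, with luminescence measured after a 30 min room-temperature incubation.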

[5] = molecular target: Cellular tumor antigen p53 (Homo sapiens) (UniProt P04637); assay: TOX21_p53_BLA_p4_ratio: Tox21 HCT-116 p53 Agonism Beta-lactamase Assay, Ratio, Phase 4 (AID 2283601)
Procedure, shortened: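 HCT-116 p53 beta-lactamase reporter cells (4000/well) preincubated 5 h, then compound (217-fold dilution of DMSO stock) for 16 h at 37C. CCF4-AM substrate added 2 h at room temperature; 460/530 nm emission ratio fitted upward versus DMSO.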

Measured: outcome

CCCCCCCCCCCCCCCCCC(=O)OCCO
inactive: [1] | [2] | [3] | [4] | [5]

CC1(C)O[C@@H]2C[C@H]3[C@@H]4CCC5=CC(=O)CC[C@]5(C)[C@@]4(F)[C@@H](O)C[C@]3(C)[C@]2(C(=O)CCl)O1
inactive: [1] | [2] | [4] | [5]

Nc1nc(-c2ccc([N+](=O)[O-])cc2)cs1
inactive: [1] | [2] | [3] | [4] | [5]

OCCOc1ccc(OCCO)cc1
inactive: [1] | [2] | [4] | [5]

CC(C)=CC(C)(C)C
inactive: [1] | [2] | [5]

ClC(Cl)Cl
inactive: [1] | [2] | [3] | [4] | [5]

O=C(O)CCNC(=O)c1ccc(N=Nc2ccc(O)c(C(=O)O)c2)cc1
inactive: [1] | [2] | [3] | [5]

Cc1cc(C)cc([N+](=O)[O-])c1
inactive: [1] | [2] | [4] | [5]

CN(C)CCC=C1c2ccccc2C=Cc2ccccc21
inactive: [1] | [2] | [3] | [5]

c1ccc2nccnc2c1
inactive: [1] | [2] | [3] | [4] | [5]

CN1CC(=O)N=C1N
inactive: [1] | [2] | [3]

O=C1CC[C@H](C(=O)N2CCCCC2)N1
inactive: [1] | [2] | [3] | [4] | [5]

CNC(=O)[C@H](Cc1c[nH]c2ccccc12)NC(=O)[C@@H](CC(=O)NO)CC(C)C
inactive: [1] | [2] | [3] | [4] | [5]

CCCCCCCCCCCCCCBr
inactive: [1] | [2] | [4] | [5]

CCN1CCc2nc(N)oc2CC1
inactive: [1] | [2] | [3] | [4] | [5]

O=C(O)CCS
inactive: [1] | [2] | [4] | [5]

CN(CC(=O)N1CCOCC1)Cc1c(Cl)cccc1NC(=O)c1ccccc1
inactive: [1] | [2] | [4]

COc1ccc([C@@H]2CC(=O)c3c(O)cc(O[C@@H]4O[C@H](CO[C@@H]5O[C@@H](C)[C@H](O)[C@@H](O)[C@H]5O)[C@@H](O)[C@H](O)[C@H]4O)cc3O2)cc1O
inactive: [1] | [2] | [3] | [4] | [5]
